Measured values reported in PubChem BioAssay AID2620 (National Center for Advancing Translational Sciences (NCATS), 2010).
Results filed as inconclusive are left out. Calls come from the whole dose curve; as a rule, active = well fitted curve in the direction sought with a large enough effect; inconclusive = small, poorly fitted or top-dose-only effect, or another doubt; inactive = no such curve, though single readings can be large or run the other way.

The compounds below were run against Pyruvate kinase PKM (Homo sapiens) (UniProt P14618) (assay: Secondary LDH Assay for Activators of Human Pyruvate Kinase M1 Isoform: for Probe SAR). Conditions: purified hPK-M1, LDH-coupled NADH fluorescence kinetic; series mostly up to 58.2 µM; activity change, negative = inhibition: at the top concentration.
Procedure, shortened: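 Kinetic LDH-coupled read: initial rates from NADH fluorescence loss over 3-6 min, normalized to uninhibited controls. Final conditions 10 nM hPK-M1, 1 uM LDH, PEP 0.1 mM, ADP 4.0 mM, NADH 0.2 mM in Tris-Cl pH 8.0 with KCl and MgCl2.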
Note: % of control where 0% means no effect.

Pyruvate kinase PKM (Homo sapiens), sequence (P14618 whole entry, looked up, canonical isoform): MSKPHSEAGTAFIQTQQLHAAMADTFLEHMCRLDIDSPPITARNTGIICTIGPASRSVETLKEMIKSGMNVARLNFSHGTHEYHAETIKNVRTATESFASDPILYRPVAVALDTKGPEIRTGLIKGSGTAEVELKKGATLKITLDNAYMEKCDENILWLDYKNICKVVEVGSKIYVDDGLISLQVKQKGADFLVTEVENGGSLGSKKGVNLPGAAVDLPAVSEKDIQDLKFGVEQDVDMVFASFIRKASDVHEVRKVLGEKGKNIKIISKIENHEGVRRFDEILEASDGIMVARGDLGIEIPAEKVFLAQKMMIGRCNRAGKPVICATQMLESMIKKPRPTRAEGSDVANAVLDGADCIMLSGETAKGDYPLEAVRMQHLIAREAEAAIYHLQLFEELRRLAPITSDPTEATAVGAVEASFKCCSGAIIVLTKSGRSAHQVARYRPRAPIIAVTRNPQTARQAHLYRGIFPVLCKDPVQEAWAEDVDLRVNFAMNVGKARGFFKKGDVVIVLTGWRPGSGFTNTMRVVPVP

Activity change, negative = inhibition, inactive:
Cc1ccc(NS(=O)(=O)c2ccc3c(c2)oc(=O)n3C)cc1C 9.95%
Cc1ccc(NS(=O)(=O)c2ccc3c(ccn3C)c2)cc1C 7.17%
O=C1c2ccccc2C(=O)N1c1cccc2ccncc12 -5.12%
Cc1ccc2nc(-c3ccc(C)o3)c(Nc3ccc(F)cc3)n2c1 -22%
Cc1ccc(NS(=O)(=O)c2cccc(Cl)c2)cc1C 4.63%
COc1ccc(N2C(=O)c3ccccc3C2=O)cc1 6.4%
CN=c1nc(-c2ccccc2)n(-c2ccccc2)s1 7.26%
O=C1CCc2cc(S(=O)(=O)Nc3ccc(Cl)cc3)ccc2N1 -4.92%
COc1ccccc1N1C(=O)c2ccccc2C1=O 11.6%
CN(C)c1cccc(S(=O)(=O)N2CCCN(S(=O)(=O)c3ccc4c(c3)OCCO4)CC2)c1 8.35%
Cc1ccc2nc(-c3ccc(C)o3)c(NC3CCCC3)n2c1 -5.73%
Cc1ccc(NS(=O)(=O)c2cc3c(cc2-c2ccsc2)NC(=O)CO3)cc1C 11.5%
Cc1ccc(Nc2c(-c3ccc(C)o3)nc3cccc(C)n23)cc1 -25.5%
Cc1ccc(NS(=O)(=O)c2cc3c(cc2/C=C/c2ccccc2)NC(=O)CO3)cc1C 1.26%
O=C1CCc2cc(S(=O)(=O)Nc3ccc(-c4ccccc4)cc3)ccc2N1 3.36%
O=C1CCc2cc(S(=O)(=O)Nc3cccc(Cl)c3)ccc2N1 -3.53%
Cc1ccc(NS(=O)(=O)c2cccc(F)c2)cc1C 4.61%
COc1cccc(Cn2ncc3c4sc(SC)cc4n(C)c3c2=O)c1 5.9%
COc1ccc(OC2=NS(=O)(=O)c3ccccc32)cc1 8.93%
Cc1ccc(NS(=O)(=O)c2cc3c(cc2N2CCCCC2)NC(=O)CC3)cc1C 0.398%
Cc1ccc(NS(=O)(=O)c2cc3c(cc2N(C)C)CCC(=O)N3)cc1C 1.17%
O=C1c2ccccc2C(=O)N1c1ncccc1O 6.3%
O=C1CCc2cc(S(=O)(=O)Nc3cccc(Oc4ccccc4)c3)ccc2N1 -2.58%
Cn1c2cc(S(C)=O)sc2c2cnn(Cc3cccc(N)c3)c(=O)c21 (stereo not given) 1.03%
O=C1CCc2cc(S(=O)(=O)Nc3ccc4ccccc4c3)ccc2N1 7.62%
CC(=O)N1CCc2cc(S(=O)(=O)Nc3ccc(C)c(C)c3)ccc21 8.26%
O=C1c2ccccc2C(=O)N1Cc1cccnc1 -1.54%
O=C1CCc2cc(S(=O)(=O)Nc3cccc(B(O)O)c3)ccc2N1 -1.4%
O=S1(=O)N=C(Oc2cccc(Cl)c2)c2ccccc21 2.94%
CC(=O)N1CCCc2cc(S(=O)(=O)Nc3ccc(C)c(C)c3)ccc21 3.31%
